The nature of assay [1]: NCI Yeast Anticancer Drug Screen. Data for the rad50 strain (AID 155).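 Also: 0% = growth of vehicle-only cultures of the same strain.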 The settings on record: S. cerevisiae rad50 strain growth inhibition, stronger effect = higher value. A digest of the protocol:
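Yeast carrying a defined DNA repair defect were exposed to test compounds, and growth was compared with vehicle-treated controls to give percent inhibition.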

A short description of assay [2]: NCI Yeast Anticancer Drug Screen. Data for the mec2-1 strain (AID 157). The settings on record: S. cerevisiae mec2-1 strain, stronger effect = higher value. An outline of the steps:
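Growth inhibition is read against vehicle-treated controls after compound exposure of the mec2-1 yeast strain, which is defective in DNA damage repair or cell cycle control.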

Assay [3] is described as follows: NCI Yeast Anticancer Drug Screen. Data for the sgs1 mgt1 strain (AID 161).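 Also: 0% = growth of cultures given vehicle only.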 As to conditions: S. cerevisiae sgs1 mgt1 strain, stronger effect = higher value. A digest of the protocol: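 Percent growth inhibition was derived by comparing compound-exposed mutant yeast with vehicle-exposed cultures. The strain carries alterations in DNA damage repair.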
Assay [4] is described as follows: NCI Yeast Anticancer Drug Screen. Data for the cln2 rad14 strain (AID 165).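 Also: 0% = growth equal to vehicle treated cultures.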 The settings on record: S. cerevisiae cln2 rad14 strain, stronger effect = higher value. An outline of the steps:
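Growth inhibition, relative to vehicle-treated controls, is the read-out. The test organism is a yeast strain with defined genetic alterations, cln2 rad14.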

A short description of assay [5]: NCI Yeast Anticancer Drug Screen. Data for the bub3 strain (AID 167). The settings on record: S. cerevisiae bub3 mutant strain, stronger effect = higher value. A digest of the protocol: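 Compounds were applied to a genetically altered yeast strain carrying a cell-cycle control defect. Growth inhibition was scored against vehicle-treated controls.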
Assay [6] can be described thus: NCI Yeast Anticancer Drug Screen. Data for the mlh1 rad18 strain (AID 175). The settings on record: S. cerevisiae mlh1 rad18 strain growth inhibition, stronger effect = higher value. An outline of the steps:
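Cells of a genetically altered yeast strain, deficient in DNA damage repair, were treated with compound. Their growth was then compared with that of vehicle-treated cultures to give inhibition.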

[7] abbreviates: at 5.0 µM (retest, dose inferred, filed as 0.5).
Where [8] appears, read: at 50.0 µM (retest, dose inferred, filed as 5.0).

Values joined by “and” are separate entries in the source; they are usually repeats but may differ in a detail not shown here. Equal values may be shown once. About 79,000 compounds went through this panel and 15% of them were active in at least one assay; those are over-represented in the sample as a whole. A structure can be active in one record and inactive in another. Active and inactive are the calls of the source. Rule as the data show it: active = growth inhibition above about 70%; inactive = the rest.

In the case of `CCOP(=S)(OCC)OC(c1ccc(Cl)cc1)c1ccc(Cl)cc1`, the growth inhibition in assay [1] (setting [7]) was 3% (inactive); in assay [1] (setting [8]), -11% (inactive); in assay [1] (at 50.0 µM), 12.8% (inactive); in assay [2] (setting [7]), 0% (inactive); in assay [2] (setting [8]), -7% (inactive); in assay [2] (at 50.0 µM) it was 6.2% (inactive). Also, the growth inhibition in assay [3] (setting [7]) is 7% (inactive); in assay [3] (setting [8]) it was -20% (inactive); in assay [3] (at 50.0 µM) it was 0.25% (inactive); in assay [4] (setting [7]), 6% (inactive); in assay [4] (setting [8]), -29% (inactive); in assay [4] (at 50.0 µM), 15.8% (inactive). Also, the growth inhibition was 11% (inactive) in assay [5] (setting [7]); 18% (inactive) in assay [5] (setting [8]); 49.6% (inactive) in assay [5] (at 50.0 µM); -1% (inactive) in assay [6] (setting [7]); -11% (inactive) in assay [6] (setting [8]); 11.6% (inactive) in assay [6] (at 50.0 µM).
For `C[Si]1(C)CCCCC2(C1)C(=O)NC(=O)NC2=O`, the growth inhibition in assay [1] (setting [7]) was 0% (inactive); in assay [1] (setting [8]), 17% (inactive); in assay [1] (at 50.0 µM) it was 16.4% (inactive); in assay [2] (setting [7]), 4% (inactive); in assay [2] (setting [8]) it was 20% (inactive); in assay [2] (at 50.0 µM), 2.6% (inactive). Moreover, the growth inhibition is -1% (inactive) in assay [3] (setting [7]); 58% (inactive) in assay [3] (setting [8]); 51% (inactive) in assay [3] (at 50.0 µM); -3% (inactive) in assay [4] (setting [7]); 5% (inactive) in assay [4] (setting [8]); 16.5% (inactive) in assay [4] (at 50.0 µM). The growth inhibition in assay [5] (setting [7]) was -5% (inactive); in assay [5] (setting [8]) it was 13% (inactive); in assay [5] (at 50.0 µM), 10.8% (inactive); in assay [6] (setting [7]), -17% (inactive); in assay [6] (setting [8]), 3% (inactive); in assay [6] (at 50.0 µM), 8.5% (inactive).
With `C[As](C)SCCC(CCCCC(=O)O)S[As](C)C` (configuration not stated), the growth inhibition was 27% (inactive) in assay [1] (setting [7]); 38% (inactive) in assay [1] (setting [8]); 66.2% (inactive) in assay [1] (at 50.0 µM); 27% (inactive) in assay [2] (setting [7]); 32% (inactive) in assay [2] (setting [8]); 47% (inactive) in assay [2] (at 50.0 µM). The growth inhibition is 2% (inactive) in assay [3] (setting [7]); -69% (inactive) in assay [3] (setting [8]); 78.3% (active) in assay [3] (at 50.0 µM); 5% (inactive) in assay [4] (setting [7]); -52% (inactive) in assay [4] (setting [8]); 37.4% (inactive) in assay [4] (at 50.0 µM). Moreover, the growth inhibition in assay [5] (setting [7]) was 2% (inactive); in assay [5] (setting [8]), -42% (inactive); in assay [5] (at 50.0 µM), 76.5% (active); in assay [6] (setting [7]), 39% (inactive); in assay [6] (setting [8]), 65% (inactive); in assay [6] (at 50.0 µM) it was 25.4% (inactive).
Turning to `CN(C)c1ccc(/C=C/c2cc[n+]3ccsc3n2)cc1`, the growth inhibition was -3% (inactive) in assay [1] (setting [7]); 69% (inactive) in assay [1] (setting [8]); 90.8% (active) in assay [1] (at 50.0 µM); 24% (inactive) in assay [2] (setting [7]); 94% (active) in assay [2] (setting [8]); 88% (active) in assay [2] (at 50.0 µM). The growth inhibition is -10% (inactive) in assay [3] (setting [7]); 93% (active) in assay [3] (setting [8]); 92.2% (active) in assay [3] (at 50.0 µM); -5% (inactive) in assay [4] (setting [7]); 63% (inactive) in assay [4] (setting [8]); 72% (active) in assay [4] (at 50.0 µM). Also, the growth inhibition in assay [5] (setting [7]) is 8% (inactive); in assay [5] (setting [8]), 90% (active); in assay [5] (at 50.0 µM) it was 96.2% (active); in assay [6] (setting [7]), 2% (inactive); in assay [6] (setting [8]), 85% (active); in assay [6] (at 50.0 µM), 97.2% (active).
`O=C(O)CN(CCN(CC(=O)O)CC(=O)O)CC(=O)O`: the growth inhibition in assay [1] (setting [7]) was 8% (inactive); in assay [1] (setting [8]), 69% (inactive); in assay [1] (at 50.0 µM), 27.9% (inactive) and 13.8% (inactive) and 43.4% (inactive); in assay [2] (setting [7]) it was 14% (inactive); in assay [2] (setting [8]) it was 70% (active); in assay [2] (at 50.0 µM), 42.2% (inactive) and 20% (inactive) and 30.6% (inactive). Moreover, the growth inhibition in assay [3] (setting [7]) was 11% (inactive); in assay [3] (setting [8]), 74% (active); in assay [3] (at 50.0 µM), 65.8% (inactive) and 26.2% (inactive) and 57.2% (inactive); in assay [4] (setting [7]), -3% (inactive); in assay [4] (setting [8]) it was 49% (inactive); in assay [4] (at 50.0 µM), -14.9% (inactive) and -22.5% (inactive) and 17.4% (inactive). Also, the growth inhibition in assay [5] (setting [7]) was 10% (inactive); in assay [5] (setting [8]) it was 66% (inactive); in assay [5] (at 50.0 µM), 60.7% (inactive) and 38% (inactive) and 53.3% (inactive); in assay [6] (setting [7]), 6% (inactive); in assay [6] (setting [8]), 70% (active); in assay [6] (at 50.0 µM) it was 44.4% (inactive) and 24.2% (inactive) and 46.9% (inactive).
As for `c1cc2c(cc1NC1=NCCO1)CCCC2`, the growth inhibition in assay [1] (setting [7]) is 14% (inactive); in assay [1] (setting [8]), 8% (inactive); in assay [1] (at 50.0 µM), -37% (inactive); in assay [2] (setting [7]), 6% (inactive); in assay [2] (setting [8]), 4% (inactive); in assay [2] (at 50.0 µM), -30% (inactive). The growth inhibition was -1% (inactive) in assay [3] (setting [7]); 34% (inactive) in assay [3] (setting [8]); -6.4% (inactive) in assay [3] (at 50.0 µM); 28% (inactive) in assay [4] (setting [7]); 21% (inactive) in assay [4] (setting [8]); 15.8% (inactive) in assay [4] (at 50.0 µM). Further, the growth inhibition is -33% (inactive) in assay [5] (setting [7]); -8% (inactive) in assay [5] (setting [8]); -22.6% (inactive) in assay [5] (at 50.0 µM); 15% (inactive) in assay [6] (setting [7]); 11% (inactive) in assay [6] (setting [8]); -41.1% (inactive) in assay [6] (at 50.0 µM).
`C[CH2][Sn]([Cl])([Cl])[CH2]C`: the growth inhibition in assay [1] (setting [7]) was 20% (inactive) and 26% (inactive); in assay [1] (setting [8]), 58% (inactive) and 79% (active); in assay [1] (at 50.0 µM), 70.3% (active) and 68.2% (inactive); in assay [2] (setting [7]), 10% (inactive) and 16% (inactive); in assay [2] (setting [8]) it was 75% (active) and 85% (active); in assay [2] (at 50.0 µM), 53.3% (inactive) and 77.2% (active). In addition, the growth inhibition in assay [3] (setting [7]) was 12% (inactive) and 21% (inactive); in assay [3] (setting [8]), 50% (inactive) and 68% (inactive); in assay [3] (at 50.0 µM) it was 55.9% (inactive) and 44.2% (inactive); in assay [4] (setting [7]), 2% (inactive) and 31% (inactive); in assay [4] (setting [8]), 42% (inactive) and 35% (inactive); in assay [4] (at 50.0 µM), 53.9% (inactive) and 48.2% (inactive). The growth inhibition in assay [5] (setting [7]) was 17% (inactive) and 11% (inactive); in assay [5] (setting [8]) it was 69% (inactive) and 58% (inactive); in assay [5] (at 50.0 µM), 48.5% (inactive) and 41.8% (inactive); in assay [6] (setting [7]) it was 19% (inactive) and 30% (inactive); in assay [6] (setting [8]), 45% (inactive) and 81% (active); in assay [6] (at 50.0 µM), 33.9% (inactive) and 23.1% (inactive).
Turning to `O=C(c1ccc(Br)cc1)C1C(c2ccccc2)N1C1CCCCC1` (configuration not stated), the growth inhibition in assay [1] (setting [7]) is 1% (inactive); in assay [1] (setting [8]) it was 79% (active); in assay [1] (at 50.0 µM), 95.7% (active); in assay [2] (setting [7]), 0% (inactive); in assay [2] (setting [8]) it was 73% (active); in assay [2] (at 50.0 µM), 96.6% (active). Besides, the growth inhibition is -1% (inactive) in assay [3] (setting [7]); 72% (active) in assay [3] (setting [8]); 96.5% (active) in assay [3] (at 50.0 µM); -4% (inactive) in assay [4] (setting [7]); 58% (inactive) in assay [4] (setting [8]); 94.2% (active) in assay [4] (at 50.0 µM). Besides, the growth inhibition was 4% (inactive) in assay [5] (setting [7]); 94% (active) in assay [5] (setting [8]); 95% (active) in assay [5] (at 50.0 µM); -2% (inactive) in assay [6] (setting [7]); 86% (active) in assay [6] (setting [8]); 91% (active) in assay [6] (at 50.0 µM).
As to `CC1(C)N([O-])[N+](=O)C1(C)Br` (configuration not stated), the growth inhibition in assay [1] (setting [7]) was 23% (inactive); in assay [1] (setting [8]), 15% (inactive); in assay [1] (at 50.0 µM), -2.45% (inactive); in assay [2] (setting [7]) it was 19% (inactive); in assay [2] (setting [8]) it was 13% (inactive); in assay [2] (at 50.0 µM), -10.3% (inactive). The growth inhibition in assay [3] (setting [7]) is 21% (inactive); in assay [3] (setting [8]) it was 24% (inactive); in assay [3] (at 50.0 µM) it was -20.2% (inactive); in assay [4] (setting [7]) it was 12% (inactive); in assay [4] (setting [8]), 24% (inactive); in assay [4] (at 50.0 µM) it was 19.5% (inactive). The growth inhibition was 19% (inactive) in assay [5] (setting [7]); 20% (inactive) in assay [5] (setting [8]); 5.55% (inactive) in assay [5] (at 50.0 µM); 20% (inactive) in assay [6] (setting [7]); 15% (inactive) in assay [6] (setting [8]); 11.4% (inactive) in assay [6] (at 50.0 µM).

The values above are taken from PubChem BioAssay (NCI).
